Laboratory results reported in PubChem BioAssay.
Inconclusive results are not listed. Active and inactive are the calls of the source.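 How the source made its calls, unless noted: active means viability at or below 10% of carrier control in both of two separate runs; inconclusive means viability at or below 10% in only one of the two runs; inactive means the rest.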

Experiments:
[1] = reducers of endogenous Her2 protein level, primary screen, SKBR3 breast tumor cells, AlphaScreen, ATP viability (AID 461;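 active means Her2 level under about 52% in both replicate screens, with viability over 70% of control, limit read from the data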;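 on Her2 level: lower value means less Her2 protein in the cells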;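 on viability: percent of carrier control wells set as 100% viability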); conditions: 18-24 h, measured here: SKBR3 viability, ATP luminescence, at 10 µM
[2] = target: Receptor tyrosine-protein kinase erbB-2 (Homo sapiens) (UniProt P04626); assay: as above; conditions: 18-24 h, at 10 µM, stronger effect = lower value
[3] = SK-BR-3 cell growth inhibitors, pilot screen, 24 h, human (AID 572); conditions: SK-BR-3 viability, CellTiter-Glo luminescence, at 10 µM, stronger effect = lower value;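 further: compound exposure lasted between 18 and 24 h rather than exactly 24 h; 100% = carrier-treated control wells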
[4] = HUVEC growth inhibition – cell-based, human, primary screen (AID 575;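 active means viability at or below 30% in both replicate assays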;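 further: 100% = median of untreated cell wells with 0.1% DMSO on each plate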); conditions: HUVEC proliferation, CellTiter-Glo luminescence, 72 h; at 10 µM; stronger effect = lower value
[5] = growth inhibitors of H69AR lung tumor, primary screen, human, duplicate replicates (AID 580;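 active means viability at or under a set limit in both replicates, limit being median viability minus 3 SD, cut at about 48% in these data, passing the limit was not always enough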;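 further: 100% = mean luminescence of untreated wells and 0% = no signal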); conditions: H69AR lung tumor cells viability, ATP luminescence, 72 h; at 10 µM; stronger effect = lower value
[6] = reversal of MRP1-mediated doxorubicin resistance, pilot screen, H69AR cells, doxorubicin co-treatment (AID 601;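 active means viability loss from added drug above about 55%, and viability with drug at most 40%, in both replicates, limit read from the data, passing the limit was not always enough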); conditions: CellTiter-Glo, 72 h, at 10 µM; for differential viability (reversal): stronger effect = higher value
[7] = 384-well plate pilot, post-Golgi transport modulator project, inhibition of yeast transport mutant growth (AID 636; in the data active means inhibition above about 31%); conditions: absorbance 615 nm, about 18 h, stronger effect = higher value
[8] = growth suppression of yeast trafficking mutant, preliminary HTS, modulators of trafficking downstream of Golgi apparatus project, 1536-format plate, OD 615 nm (AID 637; in the data active means inhibition above about 30%); conditions: yeast transport mutant growth, absorbance 615 nm, 18 h; stronger effect = higher value
[9] = OD615 S. cerevisiae growth inhibition, permissive medium, pilot counter-assay, permissive growth control for S. cerevisiae lifespan shortening project (AID 705;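 active means growth inhibition above 25% in both replicates, a cutoff set 3 SD above the mean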); conditions: OD615, 24 h, at 10 µM, stronger effect = higher value
[10] = Restrictive medium S. cerevisiae growth inhibition, OD615, pilot screen of yeast lifespan reduction project, restrictive growth control (AID 706;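 active means growth inhibition above a set limit, 3 SD over mean compound inhibition, in both replicates, cut at about 43% in these data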;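 further: modified DeaD lifespan yeast strain shifted to restrictive glucose medium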); conditions: OD615, 48 h, at 10 µM, stronger effect = higher value
[11] = viability gain of MRP-1-high H69AR cells under doxorubicin, pilot screen, MRP-1 activator project, CellTiter-Glo, duplicate (AID 807;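 active means viability increase at or above a cutoff of the median across tested compounds plus 3 SD, cut at about 8.5% in these data, passing the limit was not always enough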;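 further: compound pretreatment 18-22 h then 72 h combined with doxorubicin; 0% = doxorubicin alone and 100% = vehicle without doxorubicin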); conditions: H69AR viability with doxorubicin, CellTiter-Glo luminescence; at 10 µM; stronger effect = higher value
[12] = growth suppression of beta-catenin knockout HCT116, pilot screen, human colon tumor cells (AID 823;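 active means cell viability at or below a set limit in both duplicate runs, the limit being the all-compound median minus 4 SD, cut at about 23% in these data, passing the limit was not always enough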;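 further: 0% = wells killed by 20 µM Hyamine and 100% = untreated DMSO cell wells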); conditions: CellTiter-Glo, 60 h, at 10 µM, stronger effect = lower value
[13] = growth suppression of PTEN-deleted HCT116, pilot screen, cell-based, HCT116 clonal line, CellTiter-Glo (AID 824;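 active means viability at or below 27.92% in each of two runs, the all-compound median minus 4 SD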;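 further: 0% = 20 µM Hyamine control and 100% = vehicle cell control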); conditions: 60 h, at 10 µM, stronger effect = lower value
[14] = inhibitors of the yeast RAM network, pilot screen, dse1pr::URA3 reporter, 5-FOA selection (AID 869;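 active means inhibition over a set limit, the all-compound mean plus 3 SD, in both replicate runs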;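 further: 0% = DMSO wells with no growth and 100% = 10 µM 1-NA-PP1 with full growth; RAM network block rescues cells from 5-FOA so hits raise OD615 growth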); conditions: S. cerevisiae dse1pr::URA3 5-FOA growth, OD615, 2 d; at 10 µM; stronger effect = higher value; strain carries analog-sensitive mutant Cbk1 kinase
[15] = H69AR cells + 2 uM doxorubicin, measured here: viability with 2 uM doxorubicin, stronger effect = lower value
[16] = H69AR cells, compound alone cytotoxicity

Chain of Receptor tyrosine-protein kinase erbB-2 (Homo sapiens) (P04626 whole entry, looked up): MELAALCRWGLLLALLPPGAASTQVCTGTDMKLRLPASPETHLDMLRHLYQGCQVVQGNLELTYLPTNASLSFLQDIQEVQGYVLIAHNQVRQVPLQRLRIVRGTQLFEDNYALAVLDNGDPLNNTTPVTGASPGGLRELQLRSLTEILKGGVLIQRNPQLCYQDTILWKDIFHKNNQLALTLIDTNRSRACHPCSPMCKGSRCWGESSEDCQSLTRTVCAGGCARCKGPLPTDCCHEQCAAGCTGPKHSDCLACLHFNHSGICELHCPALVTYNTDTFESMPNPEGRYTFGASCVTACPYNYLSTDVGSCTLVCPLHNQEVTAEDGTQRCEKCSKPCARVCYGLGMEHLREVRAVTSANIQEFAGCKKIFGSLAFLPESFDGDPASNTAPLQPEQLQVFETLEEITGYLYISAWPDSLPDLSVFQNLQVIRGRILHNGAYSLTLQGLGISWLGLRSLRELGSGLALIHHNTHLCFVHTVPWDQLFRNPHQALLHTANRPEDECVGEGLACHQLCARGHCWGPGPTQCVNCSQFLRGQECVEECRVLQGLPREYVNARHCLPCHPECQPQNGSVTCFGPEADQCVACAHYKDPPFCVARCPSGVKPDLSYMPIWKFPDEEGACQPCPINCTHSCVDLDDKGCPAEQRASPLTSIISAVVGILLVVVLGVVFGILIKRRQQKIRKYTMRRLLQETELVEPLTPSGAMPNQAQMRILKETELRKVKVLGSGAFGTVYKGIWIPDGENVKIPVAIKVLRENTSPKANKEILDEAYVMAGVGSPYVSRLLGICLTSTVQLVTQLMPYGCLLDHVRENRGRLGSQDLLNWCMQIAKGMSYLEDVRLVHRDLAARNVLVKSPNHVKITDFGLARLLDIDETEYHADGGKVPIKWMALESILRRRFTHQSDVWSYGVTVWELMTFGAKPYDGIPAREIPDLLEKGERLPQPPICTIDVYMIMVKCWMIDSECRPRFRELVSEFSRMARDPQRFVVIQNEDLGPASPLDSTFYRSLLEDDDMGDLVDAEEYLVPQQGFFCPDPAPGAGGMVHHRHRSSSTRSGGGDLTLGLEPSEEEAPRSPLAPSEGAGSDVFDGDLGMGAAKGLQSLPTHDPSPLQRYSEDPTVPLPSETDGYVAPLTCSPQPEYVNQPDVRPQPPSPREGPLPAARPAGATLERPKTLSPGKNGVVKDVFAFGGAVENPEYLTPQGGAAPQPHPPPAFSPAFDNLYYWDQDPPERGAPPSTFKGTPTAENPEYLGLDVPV

Cc1cccc(OCC(=O)N2CCC(c3ccccc3)C2)c1 (centres undefined)
90.9%: viability [6, 15]
104%: viability [1]
inactive: Her2 level [2] 112% | viability [3] 104% | viability [4] 98% | viability [5] 92.8% | differential viability (reversal) ([6]; H69AR cells + 2 uM doxorubicin) 1.84% | inhibition [7] -4.05% | inhibition [8] -1.83% | growth inhibition [9] -17.9% | growth inhibition [10] -6.05% | viability increase [11] -0.58% | viability [12] 83% | viability [13] 83.7% | inhibition [14] 0.225%
92.8%: viability [6, 16]

Cc1c(C#N)c(N)c(C(=O)c2ccccc2)n1Cc1ccccc1
inactive: Her2 level [2] 122% | viability [3] 83.5% | viability [4] 97.3% | viability [5] 87.4% | differential viability (reversal) ([6]; H69AR cells + 2 uM doxorubicin) 0.08% | inhibition [7] -7.57% | inhibition [8] -16.4%
83.5%: viability [1]
87.3%: viability [6, 15]
87.4%: viability [6, 16]

COC(=O)c1ccc(C(=O)OC)c(NC(=O)Nc2ccc3c(c2)OCO3)c1
92.7%: viability [6, 16]
86.5%: viability [1]
inactive: Her2 level [2] 106% | viability [3] 86.5% | viability [4] 89.1% | viability [5] 92.7% | differential viability (reversal) ([6]; H69AR cells + 2 uM doxorubicin) -2.65% | inhibition [7] -0.78% | inhibition [8] -9.67%
95.4%: viability [6, 15]

C=CCn1c(SCC(=O)Nc2cccc(OC)c2)nnc1-c1cccnc1
87.5%: viability [6, 15]
95.4%: viability [6, 16]
inactive: Her2 level [2] 95% | viability [3] 92.5% | viability [4] 87.2% | viability [5] 95.4% | differential viability (reversal) ([6]; H69AR cells + 2 uM doxorubicin) 7.9% | inhibition [7] -6.4% | inhibition [8] 3.33% | growth inhibition [9] -11.3% | growth inhibition [10] -8.35% | viability increase [11] -2.95% | viability [12] 99.6% | viability [13] 96.8% | inhibition [14] 0.365%
92.5%: viability [1]

CC(=O)Nc1ccn(-c2ccccc2)n1
inactive: Her2 level [2] 105% | viability [3] 83% | viability [4] 97.9% | viability [5] 93.6% | differential viability (reversal) ([6]; H69AR cells + 2 uM doxorubicin) -4.04% | inhibition [7] 0% | inhibition [8] -6.77%
97.6%: viability [6, 15]
93.6%: viability [6, 16]
83%: viability [1]

Cc1ccc(-n2ncc3c(N4CCN(c5ccccc5)CC4)ncnc32)c(C)c1
93%: viability [1]
inactive: Her2 level [2] 79% | viability [3] 93% | viability [4] 57.9% | viability [5] 80.3% | inhibition [7] -2.93% | inhibition [8] 1.94%

CCOc1ccccc1N1C(=O)c2ccc(C(=O)Nc3cccnc3)cc2C1=O
inactive: Her2 level [2] 94% | viability [3] 94.5% | viability [4] 88.2% | viability [5] 102% | differential viability (reversal) ([6]; H69AR cells + 2 uM doxorubicin) 2.08% | inhibition [7] -1.6% | inhibition [8] -2.13% | growth inhibition [9] -15.8% | growth inhibition [10] -21.7% | viability increase [11] 0.54% | viability [12] 107% | viability [13] 98.7% | inhibition [14] 3.15%
94.5%: viability [1]
102%: viability [6, 16]
100%: viability [6, 15]

CC[C@]1(O)C[C@@H]2CN(CCc3c([nH]c4ccccc34)[C@@](C(=O)OC)(c3cc4c(cc3OC)N(C)[C@H]3[C@@](O)(C(=O)OC)[C@H](OC(C)=O)[C@]5(CC)C=CCN6CC[C@]43[C@@H]65)C2)C1
active: viability [4] 10.5%
108%: viability [1]
inactive: Her2 level [2] 78.5% | viability [3] 108% | differential viability (reversal) ([6]; H69AR cells + 2 uM doxorubicin) -38.2%
55.7%: viability [6, 15]
17.5%: viability [6, 16]

O=C(COC(=O)c1cnccn1)c1ccc(OC(=O)c2ccccc2)cc1
104%: viability [1]
inactive: Her2 level [2] 100% | viability [3] 104% | viability [4] 87.8% | viability [5] 96.2% | differential viability (reversal) ([6]; H69AR cells + 2 uM doxorubicin) -2.16% | inhibition [7] -1.67% | inhibition [8] 5.67% | growth inhibition [9] -19.2% | growth inhibition [10] -15.1% | viability increase [11] -0.85% | viability [12] 93.3% | viability [13] 95.2% | inhibition [14] 2.84%
98.3%: viability [6, 15]
96.2%: viability [6, 16]

COc1ccc(N2C(=O)CC(N3CCCC4CCCCC43)C2=O)cc1 (centres undefined)
81.5%: viability [6, 15]
inactive: Her2 level [2] 125% | viability [3] 102% | viability [4] 109% | viability [5] 90.8% | differential viability (reversal) ([6]; H69AR cells + 2 uM doxorubicin) 9.28% | inhibition [7] -4.03% | inhibition [8] -6.83% | growth inhibition [9] -3.32% | growth inhibition [10] 3.25% | viability increase [11] -0.71% | viability [12] 98.3% | viability [13] 101% | inhibition [14] 0.71%
90.8%: viability [6, 16]
102%: viability [1]

CSc1nc2ccc(Nc3nc(N4CCOCC4)nc(N4CCOCC4)n3)cc2s1
60.5%: viability [6, 15]
62.5%: viability [1]
inactive: Her2 level [2] 106% | viability [3] 62.5% | viability [5] 56.8% | differential viability (reversal) ([6]; H69AR cells + 2 uM doxorubicin) -3.63% | inhibition [7] 3.08% | inhibition [8] -0.5% | growth inhibition [9] -4.93% | growth inhibition [10] -5.7% | viability increase [11] -5.72% | viability [12] 68% | viability [13] 66.5% | inhibition [14] 1.97%
active: viability [4] 18.5%
56.8%: viability [6, 16]

CCOC(=O)c1sc(NC(=O)CSc2nnc(-c3ccco3)n2CC)c(C(=O)OCC)c1C
inactive: Her2 level [2] 71% | viability [3] 101% | viability [4] 77.5% | viability [5] 74.2% | inhibition [7] -0.66% | inhibition [8] -0.32%
101%: viability [1]

O=C(COc1ccccc1)N1CCN(c2ncnc3c2cnn3-c2ccccc2)CC1
inactive: Her2 level [2] 77% | viability [3] 97% | viability [4] 58.6% | viability [5] 74.8% | inhibition [7] -8.77% | inhibition [8] -3.65%
97%: viability [1]
